To fix the notation:
B1: Caulobacter ParB omega fusion; a variant is named by its letters at X, in order, B8GW30 (parent)
chain: MESVVVGEPGMSEGRRGLGRGLSALLGEVDAAPAQAPGEQLGGSREAPIEILQRNPDQPRRTFREEDLEDLSNSIREKGVLQPILVRPSPDTAGEYQIVAGERAWRAAQRAGLKTVPIMVRELDDLAVLEIGIIENVQRADLNVLEEALSYKVLMEKFERTQENIAQTIGKSXSHVANXMRLLXLPDEVQSYLVSGELTAXHARAIAAAADPVALAKQIIEGGLSVRETEALARKAPNLSAGKSKGGRPPRVKDTDTQALESDLSSVLGLDVSIDHRGSTGTLTITYATLEQLDDLCNRLTRGI

The results in this text go back to a collection of fitness landscapes (doi:10.1016/j.celrep.2020.107928).

Over roughly 81,000 sequences, “one-hybrid fitness for binding parS DNA” has its median near -0.17; the highest 2% begin near 0.51. The sample as a whole holds a higher share of the highest values than the screen did.

Variants of B1 are the subject of the test. In words: one-hybrid fitness for binding parS DNA (scaled: cognate 1, non-cognate 0); higher = stronger binding. The conditions noted are these: with parS DNA site. In a few lines: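 Fitness here means the log change in variant-to-wild-type read ratio between plasmids sequenced before and after selection. That scale was set so cognate equals 1 and non-cognate equals 0. The selection was a bacterial one-hybrid screen of Caulobacter ParB libraries, four specificity codons randomised, in E. coli USO carrying a HIS3 reporter with the site 19 bp from the promoter, grown 48 hours at 37°C on M9-minus-histidine with 0.1 mM IPTG and 5 mM 3-AT.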
With SVPY, the “one-hybrid fitness for binding parS DNA” value is at most 0.2.

As for WRWT, the “one-hybrid fitness for binding parS DNA” value was at most 0.2.

Consider FLPQ, for which the “one-hybrid fitness for binding parS DNA” value is at most 0.2.

For the variant WSPS, the “one-hybrid fitness for binding parS DNA” value is at most 0.2.

Consider QVPW, for which the “one-hybrid fitness for binding parS DNA” value was at most 0.2.

Consider RLFD, for which the “one-hybrid fitness for binding parS DNA” value was at most 0.2.

Regarding RLAH, the “one-hybrid fitness for binding parS DNA” value was at most 0.2.

As to RLFS, the “one-hybrid fitness for binding parS DNA” value stood at 1.03.

Turning to RLAS, the “one-hybrid fitness for binding parS DNA” value amounted to 1.

For RLFN, the “one-hybrid fitness for binding parS DNA” value is 0.395.

Consider RLAP, for which the “one-hybrid fitness for binding parS DNA” value was at most 0.2.

On to HRSG, for which the “one-hybrid fitness for binding parS DNA” value stood at 0.277.

Take QDER: the “one-hybrid fitness for binding parS DNA” value was at most 0.2.

On to QMYS, for which the “one-hybrid fitness for binding parS DNA” value was at most 0.2.

Regarding YWTY, the “one-hybrid fitness for binding parS DNA” value is at most 0.2.

In the case of IAWK, the “one-hybrid fitness for binding parS DNA” value is at most 0.2.

With PACN, the “one-hybrid fitness for binding parS DNA” value is at most 0.2.

In the case of RQVH, the “one-hybrid fitness for binding parS DNA” value is at most 0.2.

Turning to RQKQ, the “one-hybrid fitness for binding parS DNA” value is at most 0.2.

As for RQVP, the “one-hybrid fitness for binding parS DNA” value was at most 0.2.

As to RQKF, the “one-hybrid fitness for binding parS DNA” value turned out to be 0.328.

Regarding RQVT, the “one-hybrid fitness for binding parS DNA” value stood at 0.678.

Consider RQKT, for which the “one-hybrid fitness for binding parS DNA” value is 0.819.

With FSNE, the “one-hybrid fitness for binding parS DNA” value is at most 0.2.

For the variant TTGM, the “one-hybrid fitness for binding parS DNA” value is at most 0.2.

Regarding ILAP, the “one-hybrid fitness for binding parS DNA” value was at most 0.2.

Turning to ELIG, the “one-hybrid fitness for binding parS DNA” value is at most 0.2.

Regarding HFGL, the “one-hybrid fitness for binding parS DNA” value is at most 0.2.

As for DNSG, the “one-hybrid fitness for binding parS DNA” value was at most 0.2.

On to DNPA, for which the “one-hybrid fitness for binding parS DNA” value was at most 0.2.

Consider RCIT, for which the “one-hybrid fitness for binding parS DNA” value was 0.78.

For RGIT, the “one-hybrid fitness for binding parS DNA” value came to 0.278.

As for RPIT, the “one-hybrid fitness for binding parS DNA” value was at most 0.2.

With RSPT, the “one-hybrid fitness for binding parS DNA” value stood at 0.372.

As to RHIH, the “one-hybrid fitness for binding parS DNA” value was at most 0.2.

As to RHIT, the “one-hybrid fitness for binding parS DNA” value worked out at 0.581.

Take RHPT: the “one-hybrid fitness for binding parS DNA” value worked out at 0.336.

Consider RSIT, for which the “one-hybrid fitness for binding parS DNA” value amounted to 0.628.

For REIT, the “one-hybrid fitness for binding parS DNA” value is at most 0.2.

Regarding YPCV, the “one-hybrid fitness for binding parS DNA” value was at most 0.2.

Turning to ALRC, the “one-hybrid fitness for binding parS DNA” value was at most 0.2.

For the variant TRWA, the “one-hybrid fitness for binding parS DNA” value is at most 0.2.

Take AHIG: the “one-hybrid fitness for binding parS DNA” value was at most 0.2.

With RVWM, the “one-hybrid fitness for binding parS DNA” value was 0.344.

As to RVQC, the “one-hybrid fitness for binding parS DNA” value is 0.983.

Turning to RVSC, the “one-hybrid fitness for binding parS DNA” value turned out to be 0.977.

Turning to RVGC, the “one-hybrid fitness for binding parS DNA” value was determined as 0.934.

On to RVSH, for which the “one-hybrid fitness for binding parS DNA” value is at most 0.2.

With RVWY, the “one-hybrid fitness for binding parS DNA” value turned out to be 0.49.

RVSD: the “one-hybrid fitness for binding parS DNA” value is at most 0.2.

On to RVGM, for which the “one-hybrid fitness for binding parS DNA” value is 0.306.

Regarding RVGF, the “one-hybrid fitness for binding parS DNA” value is 0.254.

For the variant RVWC, the “one-hybrid fitness for binding parS DNA” value was determined as 0.963.

With RVQM, the “one-hybrid fitness for binding parS DNA” value came out at 0.278.

Turning to RVQK, the “one-hybrid fitness for binding parS DNA” value is at most 0.2.

With PWHI, the “one-hybrid fitness for binding parS DNA” value is at most 0.2.

For EAGG, the “one-hybrid fitness for binding parS DNA” value is at most 0.2.

With TACV, the “one-hybrid fitness for binding parS DNA” value was at most 0.2.

As to YPGR, the “one-hybrid fitness for binding parS DNA” value is at most 0.2.

Turning to TVMC, the “one-hybrid fitness for binding parS DNA” value is at most 0.2.

With GENW, the “one-hybrid fitness for binding parS DNA” value is at most 0.2.

CIYR: the “one-hybrid fitness for binding parS DNA” value was at most 0.2.

Regarding METI, the “one-hybrid fitness for binding parS DNA” value is at most 0.2.

Turning to RVRH, the “one-hybrid fitness for binding parS DNA” value was found to be 0.203.

Consider RVLF, for which the “one-hybrid fitness for binding parS DNA” value was determined as 0.259.

On to RVCP, for which the “one-hybrid fitness for binding parS DNA” value was at most 0.2.

Consider RVRP, for which the “one-hybrid fitness for binding parS DNA” value is at most 0.2.

On to RVYM, for which the “one-hybrid fitness for binding parS DNA” value was found to be 0.314.

With RVYQ, the “one-hybrid fitness for binding parS DNA” value was at most 0.2.

For RVLK, the “one-hybrid fitness for binding parS DNA” value was at most 0.2.

On to RVLC, for which the “one-hybrid fitness for binding parS DNA” value stood at 0.958.

As for RVCC, the “one-hybrid fitness for binding parS DNA” value was determined as 0.966.

Turning to RVRC, the “one-hybrid fitness for binding parS DNA” value was 0.851.

Turning to RVCN, the “one-hybrid fitness for binding parS DNA” value turned out to be 0.438.

Consider RVYC, for which the “one-hybrid fitness for binding parS DNA” value turned out to be 0.991.

On to MFWG, for which the “one-hybrid fitness for binding parS DNA” value was at most 0.2.

Regarding QASK, the “one-hybrid fitness for binding parS DNA” value is at most 0.2.

With RCDK, the “one-hybrid fitness for binding parS DNA” value was at most 0.2.

Take QSQF: the “one-hybrid fitness for binding parS DNA” value was at most 0.2.

PAVG: the “one-hybrid fitness for binding parS DNA” value was at most 0.2.

Consider THLD, for which the “one-hybrid fitness for binding parS DNA” value is at most 0.2.

In the case of KYFM, the “one-hybrid fitness for binding parS DNA” value was at most 0.2.

On to RVHM, for which the “one-hybrid fitness for binding parS DNA” value stood at 0.314.

On to RVHY, for which the “one-hybrid fitness for binding parS DNA” value is 0.481.

Regarding RVHC, the “one-hybrid fitness for binding parS DNA” value was 0.965.

Turning to LVSM, the “one-hybrid fitness for binding parS DNA” value was at most 0.2.

As for LKVQ, the “one-hybrid fitness for binding parS DNA” value is at most 0.2.

As to LEMF, the “one-hybrid fitness for binding parS DNA” value was at most 0.2.

On to FCHS, for which the “one-hybrid fitness for binding parS DNA” value was at most 0.2.

As to SKPK, the “one-hybrid fitness for binding parS DNA” value is at most 0.2.

For the variant RCPC, the “one-hybrid fitness for binding parS DNA” value was determined as 0.698.

On to RPPC, for which the “one-hybrid fitness for binding parS DNA” value is at most 0.2.

As for RMPC, the “one-hybrid fitness for binding parS DNA” value is 0.725.

As to RMPF, the “one-hybrid fitness for binding parS DNA” value is at most 0.2.

For the variant RSPC, the “one-hybrid fitness for binding parS DNA” value turned out to be 0.421.

For the variant RMIM, the “one-hybrid fitness for binding parS DNA” value is 0.324.

Turning to RMIC, the “one-hybrid fitness for binding parS DNA” value came out at 0.926.

For RMIL, the “one-hybrid fitness for binding parS DNA” value was at most 0.2.

For RMPP, the “one-hybrid fitness for binding parS DNA” value was at most 0.2.

With EAKD, the “one-hybrid fitness for binding parS DNA” value was at most 0.2.

As for TVNA, the “one-hybrid fitness for binding parS DNA” value was at most 0.2.

Regarding CNTL, the “one-hybrid fitness for binding parS DNA” value is at most 0.2.

Consider RLKN, for which the “one-hybrid fitness for binding parS DNA” value stood at 0.458.

Take RLVN: the “one-hybrid fitness for binding parS DNA” value turned out to be 0.4.

On to RLKD, for which the “one-hybrid fitness for binding parS DNA” value is at most 0.2.

With RLVS, the “one-hybrid fitness for binding parS DNA” value came to 1.03.

Consider RLKS, for which the “one-hybrid fitness for binding parS DNA” value is 0.851.

Regarding RLVH, the “one-hybrid fitness for binding parS DNA” value was found to be 0.223.

For the variant AHEK, the “one-hybrid fitness for binding parS DNA” value was at most 0.2.

Consider MWPC, for which the “one-hybrid fitness for binding parS DNA” value was at most 0.2.

In the case of LAAP, the “one-hybrid fitness for binding parS DNA” value is at most 0.2.

As for QDYS, the “one-hybrid fitness for binding parS DNA” value was at most 0.2.

With QTCI, the “one-hybrid fitness for binding parS DNA” value is at most 0.2.

As to PSAR, the “one-hybrid fitness for binding parS DNA” value was at most 0.2.

Take HTSF: the “one-hybrid fitness for binding parS DNA” value is at most 0.2.

As for AANC, the “one-hybrid fitness for binding parS DNA” value is at most 0.2.

Regarding RVPQ, the “one-hybrid fitness for binding parS DNA” value is at most 0.2.

Take RVIK: the “one-hybrid fitness for binding parS DNA” value is at most 0.2.

Turning to RVPG, the “one-hybrid fitness for binding parS DNA” value is 0.691.

In the case of RVIM, the “one-hybrid fitness for binding parS DNA” value was 0.261.

Consider RVPR, for which the “one-hybrid fitness for binding parS DNA” value is at most 0.2.

Turning to RVIG, the “one-hybrid fitness for binding parS DNA” value came to 0.904.

For HAGS, the “one-hybrid fitness for binding parS DNA” value was at most 0.2.

As to VNPV, the “one-hybrid fitness for binding parS DNA” value was at most 0.2.

As to WRYW, the “one-hybrid fitness for binding parS DNA” value is at most 0.2.

Regarding TQTI, the “one-hybrid fitness for binding parS DNA” value was at most 0.2.

With FACF, the “one-hybrid fitness for binding parS DNA” value is at most 0.2.

Consider RMIN, for which the “one-hybrid fitness for binding parS DNA” value amounted to 0.327.

Take RMID: the “one-hybrid fitness for binding parS DNA” value is at most 0.2.

Take RMIS: the “one-hybrid fitness for binding parS DNA” value worked out at 0.997.

As to RMPN, the “one-hybrid fitness for binding parS DNA” value was determined as 0.262.

RMPD: the “one-hybrid fitness for binding parS DNA” value is at most 0.2.

Regarding RMPS, the “one-hybrid fitness for binding parS DNA” value was found to be 0.889.

Turning to FTGR, the “one-hybrid fitness for binding parS DNA” value was at most 0.2.

Turning to QRNV, the “one-hybrid fitness for binding parS DNA” value was at most 0.2.

Regarding PRGY, the “one-hybrid fitness for binding parS DNA” value was at most 0.2.

Regarding VCNT, the “one-hybrid fitness for binding parS DNA” value was at most 0.2.

As to KCVG, the “one-hybrid fitness for binding parS DNA” value is at most 0.2.

Consider DLRC, for which the “one-hybrid fitness for binding parS DNA” value is at most 0.2.

Take PRLY: the “one-hybrid fitness for binding parS DNA” value was at most 0.2.

As for RWEK, the “one-hybrid fitness for binding parS DNA” value was at most 0.2.

On to RWES, for which the “one-hybrid fitness for binding parS DNA” value amounted to 0.712.

Consider RWEN, for which the “one-hybrid fitness for binding parS DNA” value is at most 0.2.

Take RWEM: the “one-hybrid fitness for binding parS DNA” value is at most 0.2.

Take RWEI: the “one-hybrid fitness for binding parS DNA” value was at most 0.2.

For RWEF, the “one-hybrid fitness for binding parS DNA” value is at most 0.2.

For the variant RWEG, the “one-hybrid fitness for binding parS DNA” value was determined as 0.563.

As to RWEC, the “one-hybrid fitness for binding parS DNA” value was determined as 0.556.

Take RWEA: the “one-hybrid fitness for binding parS DNA” value is 0.301.

On to DQQE, for which the “one-hybrid fitness for binding parS DNA” value is at most 0.2.

CPRM: the “one-hybrid fitness for binding parS DNA” value was at most 0.2.

For KRDI, the “one-hybrid fitness for binding parS DNA” value was at most 0.2.

For DGLW, the “one-hybrid fitness for binding parS DNA” value is at most 0.2.
